Data: PubChem BioAssay (Tox21)
Unmarked numbers belong to inactive results. Records with an inconclusive call do not appear. A call without a number means that no potency is given here. Calls of active or inactive are those of the source. Calls follow the shape of the full dose curve.

Key:
[1] = molecular target: Acetylcholinesterase (Homo sapiens) (UniProt P22303); assay: Acetylcholinesterase (AChE) small molecule antagonists: colormetric cell-based qHTS assay (AID 1347395); also: nearly all actives have a fitted effect of over 30% in size
Chain of Acetylcholinesterase (Homo sapiens) (P22303 whole entry, looked up): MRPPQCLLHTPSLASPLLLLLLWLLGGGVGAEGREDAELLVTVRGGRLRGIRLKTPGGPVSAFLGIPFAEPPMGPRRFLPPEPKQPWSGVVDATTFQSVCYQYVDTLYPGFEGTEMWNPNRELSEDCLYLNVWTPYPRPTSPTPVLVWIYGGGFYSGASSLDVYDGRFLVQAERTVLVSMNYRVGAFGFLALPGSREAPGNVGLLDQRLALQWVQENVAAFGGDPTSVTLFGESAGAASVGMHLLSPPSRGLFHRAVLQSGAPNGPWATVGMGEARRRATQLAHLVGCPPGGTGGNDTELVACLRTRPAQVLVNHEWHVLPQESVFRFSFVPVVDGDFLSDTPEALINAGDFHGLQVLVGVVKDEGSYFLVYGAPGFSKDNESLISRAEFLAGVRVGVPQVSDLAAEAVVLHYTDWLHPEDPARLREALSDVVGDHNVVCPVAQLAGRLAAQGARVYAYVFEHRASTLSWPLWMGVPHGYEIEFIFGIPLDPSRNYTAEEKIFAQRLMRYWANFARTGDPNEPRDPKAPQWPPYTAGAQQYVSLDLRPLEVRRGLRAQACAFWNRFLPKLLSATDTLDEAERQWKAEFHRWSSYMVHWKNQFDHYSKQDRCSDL
In short: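 SH-SY5Y cells, plated overnight at 37 C, were exposed to compounds for 30 min at 37 C and 5% CO2. Acetylthiocholine plus DTNB was then added, and thiocholine from endogenous AChE was quantified colorimetrically after 90 min at 37 C.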

[2] = molecular target: Acetylcholinesterase (Homo sapiens) (UniProt P22303); assay: Acetylcholinesterase (AChE) small molecule antagonists: enzyme-based qHTS assay (AID 1347397); details: Potency: AChE enzyme activity inhibition; outcome: AChE enzyme activity inhibition; also: nearly all actives have a fitted effect of over 55% in size; also: potency is read from the fitted curve at half-maximal effect
In short: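 Recombinant human AChE, dispensed at 50 mU/mL, was preincubated with Tox21 10K compounds or DMSO vehicle for 30 min at room temperature. DTNB plus acetylthiocholine was then added, and thiocholine was measured colorimetrically after a further 10 min.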

[3] = molecular target: Acetylcholinesterase (Homo sapiens) (UniProt P22303); assay: Acetylcholinesterase (AChE) small molecule antagonists: fluorescence cell-based qHTS assay (AID 1347398); details: Potency: AChE activity; outcome: AChE activity; also: nearly all actives have a fitted effect of over 50% in size
In short: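 Human SH-SY5Y cells were plated overnight at 37 C, exposed to compound for 30 min at 37 C, 5% CO2, then given acetylthiocholine plus Thiolite Green for 40 min at room temperature; thiocholine fluorescence (Ex/Em 490/520 nm) reports endogenous AChE activity.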

[4] = molecular target: Acetylcholinesterase (Homo sapiens) (UniProt P22303); assay: Acetylcholinesterase (AChE) small molecule antagonists: enzyme-based qHTS assay with human liver microsomes (AID 1347399); details: Potency: qHTS inhibition; outcome: qHTS inhibition; also: nearly all actives have a fitted effect of over 60% in size
In short: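 Recombinant human AChE (50 mU/mL in the enzyme mix) and human liver microsomes (0.25 mg/mL final) were preincubated with compound and NADPH (0.25 mg/mL final) for 30 min at 37 C. Acetylthiocholine/DTNB was then added; thiocholine was read colorimetrically after 10 min at room temperature.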

Structure (SMILES)	Potency [1]	Potency [2]	Potency [3]	Potency [4]
CC1CCC(=O)C1=O (stereo not drawn)	inactive	inactive	inactive	inactive
Fc1ccc(C(c2ccc(F)cc2)N2CCN(C/C=C/c3ccccc3)CC2)cc1	inactive	inactive	inactive	inactive
CC1(C)S[C@@H]2[C@H](N=CN3CCCCCC3)C(=O)N2[C@H]1C(=O)O	inactive	inactive	inactive	inactive
C[C@H]1c2cccc(O)c2C(O)=C2C(=O)[C@]3(O)C(O)=C(C(N)=O)C(=O)[C@@H](N(C)C)[C@@H]3[C@@H](O)[C@@H]21	inactive	inactive	inactive	inactive
c1ccc(CN(CC2=NCCN2)c2ccccc2)cc1	inactive	inactive	inactive	inactive
CO/N=C(\C(=O)N[C@@H]1C(=O)N2C(C(=O)O)=C(CSc3nc(=O)c(O)nn3C)CS[C@H]12)c1csc(N)n1	inactive	inactive	inactive	inactive
CCCCCCCCCCCCCc1ccccc1	inactive	inactive	inactive	inactive
COc1cc(C(=O)NC2CCCNC2)cc(OC)c1OC (stereo not drawn)	inactive	inactive	inactive	inactive
Cc1ccc2c(Br)cc(Br)c(O)c2n1	inactive	inactive	inactive	inactive
CCCCCCCCCC(C)=O	inactive	inactive	inactive	inactive
CC(=O)c1cccc([N+](=O)[O-])c1	inactive	inactive	inactive	inactive
O=C1CCCCCCCCCCC(=O)OCCO1	inactive	inactive	inactive	inactive
C=CCCC(=O)O	inactive	inactive	inactive	inactive
CCOCCOC(=O)/C=C/c1ccc(OC)cc1	inactive	inactive	inactive	inactive
CC(C)(C)c1cc(C=O)cc(C(C)(C)C)c1O	inactive	inactive	inactive	inactive
Cc1ccc(/C=N/n2c(-c3ccccc3)csc2=S)cc1	inactive	inactive	inactive	inactive
CCCCCCCC/C=C\CCCCCCCC(=O)N(C)CC(=O)O	inactive	63.3 µM (active)	inactive	inactive
COc1ccc([C@@H]2Sc3ccccc3NC(=O)[C@@H]2O)cc1	inactive	inactive	inactive	inactive
CC1=NN(c2ccc(S(=O)(=O)O)cc2)C(=O)C1N=Nc1ccccc1 (stereo not drawn)	inactive	inactive	inactive	inactive
CC(C)COC(=O)COc1ccc(Cl)cc1Cl	inactive	inactive	inactive	inactive
O=C1Nc2ccc(Cl)cc2[C@@](C#CC2CC2)(C(F)(F)F)O1	inactive	inactive	inactive	inactive

Structure (SMILES)	Potency [1]	Potency [2]	Potency [3]	Potency [4]
CC(C)(C)c1ccc(-c2ccc(C(C)(C)C)cc2)cc1	inactive	inactive	inactive	inactive
CCC1=C(C)CN(C(=O)NCCc2ccc(S(=O)(=O)NC(=O)NC3CCC(C)CC3)cc2)C1=O (stereo not drawn)	inactive	inactive	inactive	inactive
Cc1nc(C)c(C)nc1C	inactive	inactive	inactive	inactive
CCCOC(OCCC)OCCC	inactive	inactive	inactive	inactive
CCCCCCCCCCCCCOP(=O)(O)O	inactive	inactive	inactive	inactive
CC(C)=CCCC(C)O (stereo not drawn)	inactive	inactive	inactive	inactive
CC(C)C(C)C	inactive	inactive	inactive	inactive
COC(=O)CCSCCC(=O)OC	inactive	inactive	inactive	inactive
Clc1ccc2n[nH]nc2c1	inactive	inactive	inactive	inactive
CC(C)CCCC(C)(C)O	inactive	inactive	inactive	inactive
CCN(CC)CCNC(C(=O)OCCC(C)C)c1ccccc1 (stereo not drawn)	inactive	inactive	inactive	inactive
CCCCc1ccc2cccc(S(=O)(=O)O)c2c1	inactive	inactive	inactive	inactive
CCC(OCCCOC)OC(C)=O (stereo not drawn)	inactive	inactive	inactive	inactive
CCCCCCCCCCCCCCCC/C=C/C1CC(=O)OC1=O (stereo not drawn)	inactive	inactive	inactive	inactive
C/C=C/C(=O)Oc1c(CCCCCC(C)C)cc([N+](=O)[O-])cc1[N+](=O)[O-]	inactive	71 µM (active)	inactive	inactive
NS(=O)(=O)c1cc2c(cc1Cl)NC(C(Cl)Cl)NS2(=O)=O (stereo not drawn)	inactive	inactive	inactive	inactive
CCCCCCCC/C=C/CCCOC(C)=O	inactive	inactive	inactive	inactive
CCN(CC)C(=O)Nc1ccc(OCC(O)CNC(C)(C)C)c(C(C)=O)c1 (stereo not drawn)	inactive	inactive	inactive	inactive
Cc1nc(C)nc(N2C[C@@H](C)N(c3ccnc([C@@H](C)O)n3)[C@@H](C)C2)n1	inactive	inactive	inactive	inactive
COc1ccc2[nH]c(S(=O)Cc3ncc(C)c(OC)c3C)nc2n1 (stereo not drawn)	inactive	inactive	inactive	inactive
OCCCCCCO	inactive	inactive	inactive	inactive
